Source: paper PMC5540273 (PLoS ONE, 2017)

system: WNK2; conditions: concentration: 1 μM, replicates: in singlicate; n = 1
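Also: KINOMEscan kinase panel screen.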

Structure (SMILES)	%Inh [%]
O=C(Nc1cccc(-c2nn3ccccc3c2-c2ccnc(Nc3cccc(F)c3)n2)c1)c1c(F)ccc(F)c1Cl [GSK357952]	0
c1ccc(-c2cnc3nccnn23)cc1 [AH20685]	2
CN(c1ccc(NC(=O)Nc2cc(C(F)(F)F)ccc2F)cc1)c1ccnc(Nc2ccc(S(N)(=O)=O)cc2)n1 [GW809893]	0
O=C(Nc1n[nH]c2cc(-c3ccoc3)ccc12)C1CC1 [SB-738481]	0
C[C@@H]1CC[C@@H](C(=O)Nc2ccccc2)CN1c1cc(-c2ccc3c(N)n[nH]c3c2)nc(N)n1 [GSK2286062]	0
O=C(Nc1cccc(-c2nn3ncccc3c2-c2ccnc(Nc3ccccc3)n2)c1)c1c(F)cccc1F [GSK198271]	60
COc1cccc(NC(=O)NC2CCN(c3ccnc(Nc4cc(OC)c(OC)c(OC)c4)n3)C2)c1 (stereo not shown) [GSK1379763]	11
CN1CCN(CCCNc2nccc(-c3c(-c4ccc(F)cc4)nn4cc(C(F)(F)F)ccc34)n2)CC1 [GW621581]	13
Nc1n[nH]c2cnc(-c3ccccc3)cc12 [SB-642124]	2
Cc1occc1-c1ncc(OC[C@@H](N)Cc2c[nH]c3ccccc23)cc1-c1ccc2[nH]nc(C)c2c1.O=C(O)C(F)(F)F [GSK682037]	7
Cl.NC(=O)c1cccc(Nc2nccc(Nc3ccc(Oc4c(Cl)cccc4Cl)c(Cl)c3)n2)c1 [GW659009]	0
CCCCc1nn2ncccc2c1-c1ccnc(Nc2ccc(N3CCN(C)CC3)cc2)n1 [GW684941]	31
CCc1ccc(-c2ccc3c(c2)-c2c(cnn2C)S(=O)(=O)N3C)cc1	5
c1ccc(-c2n[nH]cc2Nc2ccnc3ccccc23)nc1 [GW694077]	0
c1ccc(Oc2ccc(Nc3ccnc4cc(-c5ccc(CNCCN6CCOCC6)o5)ccc34)cc2)nc1 [GW567145]	21
Cn1cc(-c2[nH]c3cc(NC(=O)[C@H](N)C4CCCCC4)cc4c3c2C=NNC4=O)cn1	4
FC(F)(F)c1ccc(/C=C/c2cncnc2Nc2ccc3[nH]c(Cc4ccccc4)nc3c2)cc1 [GW709199]	0
COc1cc2c(cc1OCCN1CCNCC1)ncc1c3ccc(C#N)cc3[nH]c21	41
CC(=O)N1CCN(c2ccc(Nc3nccc(-c4sc(C(C)C)nc4-c4cccc(NS(=O)(=O)c5cccc(Cl)c5)c4)n3)cn2)CC1 [GSK1660437]	11

Structure (SMILES)	%Inh [%]
Cc1ccc(F)c(C(=O)Nc2cccc(-c3nn4ccccc4c3-c3ccnc(Nc4cccc(F)c4)n3)c2)c1F [GSK361061]	6
Cc1cccc(NC(=O)Nc2ccc(Oc3ncnc4ccn(C)c34)cc2)c1	0
COc1cc(Nc2nccc(N3CCC(NC(=O)Nc4cccc(C(C)=O)c4)C3)n2)cc(OC)c1OC (stereo not shown) [GSK1379753]	65
C[C@@H](Oc1cc(-n2cnc3cc(-c4ccnc(NCCS(C)(=O)=O)c4)ccc32)sc1C(N)=O)c1ccccc1Cl [GSK907232]	80
COC(=O)Nc1nc2cc(Oc3ccc(NC(=O)Nc4cc(C(F)(F)F)ccc4F)cn3)ccc2[nH]1.Cl.Cl [GW681170]	8
Nc1ncnc2c1nc(-c1ccccc1)n2-c1ccccc1 [SKF-97293]	5
NCCCC(NC(=O)c1cc(Br)c(-c2ccnc3[nH]ccc23)s1)c1ccccc1.O=C(O)C(F)(F)F.O=C(O)C(F)(F)F (stereo not shown) [GSK1287544]	0
CSc1cccc2c(-c3ccncn3)c(-c3ccc(F)cc3)nn12 [GW514786]	1
CC(C)c1nc(-c2cccc(NS(=O)(=O)c3c(F)cccc3F)c2F)c(-c2ccnc(Nc3ccc(N4CCOCC4)nc3)n2)s1 [GSK2008607]	13
Cc1cccc(Nc2nc(N[C@H]3CCNC3)ncc2C(N)=O)c1.Cl [GSK2197149]	0
Nc1ncc(-c2ccc3nccc(-c4ccncc4)c3c2)cc1S(=O)(=O)N1CCOCC1 [GSK1627798]	0
COc1ccc(CNC(=O)NC2CCN(c3ccnc(Nc4ccc(F)cc4)n3)CC2)cc1 [GSK1379788]	7
O=C(Nc1n[nH]c2nc(-c3ccc(O)cc3)ccc12)C1CC1 [SB-710363]	0
CC(C)(C)c1ccc2nccc(Nc3cccc(O)c3)c2c1 [GW856795]	0
COc1cc(Nc2nccc(-c3c(-c4cccc(NC(=O)c5c(F)cccc5F)c4)nn4ccccc34)n2)cc(OC)c1OC [GSK323521]	59
O=c1[nH]cc(-c2ccc(N3CCOCC3)cc2)c2sc(-c3cn[nH]c3)cc12 [GSK2276055]	1
COc1cccc(-c2ccc3c(NC(=O)C4CC4)n[nH]c3n2)c1 [SB-710903]	57
Nc1ncc(-c2cccnc2)c2scc(-c3ccc4c(c3)CCN4C(=O)Cc3ccccc3)c12 [GSK683281]	28
